Laboratory results taken from PubChem BioAssay (NCATS).
Results filed as inconclusive are left out. A call without a number means that no potency is given here. The source made the active and inactive calls. Unless noted, the call rests on the fitted dose curve; in most records, active means well fitted inhibition curve with a large enough effect; inconclusive means small, poorly fitted or top-dose-only effect; inactive means no such curve, though single readings can be large or run the other way.

test: Primary qHTS for small molecule stabilizers of the endoplasmic reticulum resident proteome: Secreted ER Calcium Modulated Protein (SERCaMP) assay (AID 1508630); details: SH-SY5Y GLuc-SERCaMP (Gaussia luciferase released on ER calcium loss) secretion, thapsigargin, luminescence; series mostly up to 38.4 µM
Procedure, shortened: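 GLuc-SERCaMP-expressing SH-SY5Y cells, pretreated 16 h with compound, are challenged with thapsigargin to empty ER calcium stores; after 4 h, coelenterazine is added directly to the medium and luminescence is imaged.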

| Compound | Potency |
| --- | --- |
| COc1ccc2cc3[n+](cc2c1OC)CCc1cc2c(cc1-3)OCO2 | inactive |
| O=c1cc(O)c(Cl)c[nH]1 | inactive |
| COc1ccccc1OCC(O)COC(N)=O (stereo not given) | inactive |
| CCN[C@H]1C[C@H](C)S(=O)(=O)c2sc(S(N)(=O)=O)cc21 | inactive |
| CCC(=O)O[C@]1(C(=O)CCl)[C@@H](C)C[C@H]2[C@@H]3CCC4=CC(=O)C=C[C@]4(C)[C@@]3(F)[C@@H](O)C[C@@]21C | inactive |
| COc1cc(NS(=O)(=O)c2ccc(N)cc2)nc(OC)n1 | inactive |
| CC(C)OC(=O)OCOP(=O)(CO[C@H](C)Cn1cnc2c(N)ncnc21)OCOC(=O)OC(C)C | inactive |
| O=P(O)(O)C(O)(Cc1cccnc1)P(=O)(O)O | inactive |
| CC(C)C[C@H](NC(=O)[C@H](CCc1ccccc1)NC(=O)CN1CCOCC1)C(=O)N[C@@H](Cc1ccccc1)C(=O)N[C@@H](CC(C)C)C(=O)[C@@]1(C)CO1 | inactive |
| CNS(=O)(=O)Cc1ccc2[nH]cc(CCN(C)C)c2c1 | inactive |
| COc1cnc(NS(=O)(=O)c2ccc(N)cc2)nc1 | inactive |
| CC(C)Cn1cnc2c(N)nc3ccccc3c21 | inactive |
| CO[C@@]12[C@H](COC(N)=O)C3=C(C(=O)C(C)=C(N)C3=O)N1C[C@@H]1N[C@@H]12 | inactive |
| COc1ccc(-c2ccc3cc(C(=O)O)ccc3c2)cc1C12CC3CC(CC(C3)C1)C2 | inactive |
| O=NN(CCCl)C(=O)NC1CCCCC1 | inactive |
| CC(=O)[C@H]1CC[C@H]2[C@@H]3CC=C4C[C@@H](O)CC[C@]4(C)[C@H]3CC[C@]12C | inactive |
| N[C@@H](C(=O)N[C@@H]1C(=O)N2C(C(=O)O)=C(Cl)CS[C@H]12)c1ccccc1 | inactive |
| CCCCc1oc2ccc(NS(C)(=O)=O)cc2c1C(=O)c1ccc(OCCCN(CCCC)CCCC)cc1 | inactive |

| Compound | Potency |
| --- | --- |
| COc1cccc(N(C)C(=S)Oc2ccc3c(c2)CCCC3)n1 | inactive |
| Cc1onc(-c2ccccc2Cl)c1C(=O)N[C@@H]1C(=O)N2[C@@H]1SC(C)(C)[C@@H]2C(=O)O | inactive |
| CN(C)c1ccc(C(=C2C=CC(=[N+](C)C)C=C2)c2ccc(N(C)C)cc2)cc1 | inactive |
| Nc1nc(N)nc(-c2cc(Cl)ccc2Cl)n1 | inactive |
| CCn1cc(C(=O)O)c(=O)c2cc(F)c(N3CCNCC3)nc21 | inactive |
| C#CCN[C@@H]1CCc2ccccc21 | inactive |
| CCN(C)C(=O)Oc1cccc([C@H](C)N(C)C)c1 | inactive |
| Cc1noc(NS(=O)(=O)c2ccc(N)cc2)c1C | inactive |
| CC(=O)Oc1ccccc1C(=O)Nc1ncc([N+](=O)[O-])s1 | inactive |
| O=C(N[C@H](CO)[C@H](O)c1ccc([N+](=O)[O-])cc1)C(Cl)Cl | inactive |
| CCOCC(O)COc1ccc(NC(=O)CC[S+](C)C)cc1 (stereo not given) | inactive |
| COc1ccc(C(=O)CC(=O)c2ccc(C(C)(C)C)cc2)cc1 | inactive |
| CNNCc1ccc(C(=O)NC(C)C)cc1 | inactive |
| COCCCOc1cc(C[C@@H](C[C@H](N)[C@@H](O)C[C@H](C(=O)NCC(C)(C)C(N)=O)C(C)C)C(C)C)ccc1OC | inactive |
| CCCc1cc(C(N)=S)ccn1 | inactive |
| Cc1cccc(Nc2ccncc2S(=O)(=O)NC(=O)NC(C)C)c1 | inactive |
| CNC(=O)c1cc(Oc2ccc(NC(=O)Nc3ccc(Cl)c(C(F)(F)F)c3)cc2)ccn1 | inactive |

test: A High-Content qHTS Against Drug Library for the Identification of Small Molecules that Inhibit DYT1 Early Onset Primary Dystonia-Associated Cell Pathology (AID 1645839; calls by dose curve; further: potency means the concentration at half of the fitted maximal effect); details: HEK293 Flp-In EGFP-delE TorsinA, punctate imaging, 48 h; series mostly up to 46.1 µM
Procedure, shortened: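 Flp-In T-REx 293 cells with tetracycline-inducible EGFP-delE hTOR1A (WT EGFP-hTOR1A as reference), 800 cells/well; compound added with tetracycline, 48 h at 37 C. Fixed, permeabilized cells imaged; %pathology (punctate TorsinA) primary, cell count counterscreen.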

| Compound | Potency | % pathology change, negative = correction |
| --- | --- | --- |
| COc1ccc2cc3[n+](cc2c1OC)CCc1cc2c(cc1-3)OCO2 | inactive | – |
| O=c1cc(O)c(Cl)c[nH]1 | inactive | – |
| COc1ccccc1OCC(O)COC(N)=O (stereo not given) | inactive | – |
| CCN[C@H]1C[C@H](C)S(=O)(=O)c2sc(S(N)(=O)=O)cc21 | inactive | – |
| CCC(=O)O[C@]1(C(=O)CCl)[C@@H](C)C[C@H]2[C@@H]3CCC4=CC(=O)C=C[C@]4(C)[C@@]3(F)[C@@H](O)C[C@@]21C | inactive | – |
| COc1cc(NS(=O)(=O)c2ccc(N)cc2)nc(OC)n1 | inactive | – |
| CC(C)OC(=O)OCOP(=O)(CO[C@H](C)Cn1cnc2c(N)ncnc21)OCOC(=O)OC(C)C | inactive | – |
| O=P(O)(O)C(O)(Cc1cccnc1)P(=O)(O)O | inactive | – |
| CC(C)C[C@H](NC(=O)[C@H](CCc1ccccc1)NC(=O)CN1CCOCC1)C(=O)N[C@@H](Cc1ccccc1)C(=O)N[C@@H](CC(C)C)C(=O)[C@@]1(C)CO1 | inactive | – |
| CNS(=O)(=O)Cc1ccc2[nH]cc(CCN(C)C)c2c1 | inactive | – |
| COc1cnc(NS(=O)(=O)c2ccc(N)cc2)nc1 | inactive | – |
| CC(C)Cn1cnc2c(N)nc3ccccc3c21 | inactive | – |
| O=NN(CCCl)C(=O)NC1CCCCC1 | inactive | – |
| CC(=O)[C@H]1CC[C@H]2[C@@H]3CC=C4C[C@@H](O)CC[C@]4(C)[C@H]3CC[C@]12C | inactive | – |
| N[C@@H](C(=O)N[C@@H]1C(=O)N2C(C(=O)O)=C(Cl)CS[C@H]12)c1ccccc1 | – | 10.3% [at 9.22 µM] (inactive) |
| CCCCc1oc2ccc(NS(C)(=O)=O)cc2c1C(=O)c1ccc(OCCCN(CCCC)CCCC)cc1 | 5.01 µM (active) | – |
| COc1cccc(N(C)C(=S)Oc2ccc3c(c2)CCCC3)n1 | inactive | – |
| Cc1onc(-c2ccccc2Cl)c1C(=O)N[C@@H]1C(=O)N2[C@@H]1SC(C)(C)[C@@H]2C(=O)O | inactive | – |
| Nc1nc(N)nc(-c2cc(Cl)ccc2Cl)n1 | inactive | – |
| CCn1cc(C(=O)O)c(=O)c2cc(F)c(N3CCNCC3)nc21 | inactive | – |
| C#CCN[C@@H]1CCc2ccccc21 | inactive | – |
| CCN(C)C(=O)Oc1cccc([C@H](C)N(C)C)c1 | inactive | – |
| Cc1noc(NS(=O)(=O)c2ccc(N)cc2)c1C | inactive | – |
| CCOCC(O)COc1ccc(NC(=O)CC[S+](C)C)cc1 (stereo not given) | inactive | – |
| COc1ccc(C(=O)CC(=O)c2ccc(C(C)(C)C)cc2)cc1 | inactive | – |
| O=S(=O)(c1cccc2cnccc12)N1CCCNCC1 | inactive | – |
| CNNCc1ccc(C(=O)NC(C)C)cc1 | inactive | – |
| COCCCOc1cc(C[C@@H](C[C@H](N)[C@@H](O)C[C@H](C(=O)NCC(C)(C)C(N)=O)C(C)C)C(C)C)ccc1OC | inactive | – |
| CCCc1cc(C(N)=S)ccn1 | inactive | – |
| Cc1cccc(Nc2ccncc2S(=O)(=O)NC(=O)NC(C)C)c1 | inactive | – |
